As a reminder, the AC50 is the concentration at which the activity in the assay is half-maximal.

Each structure is given as a SMILES string. Activity calls are given as the source filed them. How the source made its calls: active means hit-call score of the fitted dose curve at least 0.9, where 1 is the maximum; inactive means score below 0.9.

This assay can be described thus: ATG_EGR_CIS: Attagene CIS-FACTORIAL HepG2 Assay for human Early Growth Response 1 (EGR1) (AID 2282938). Conditions: HepG2 Attagene CIS-FACTORIAL EGR reporter mRNA; actives raise or lower the signal. On the procedure:
ATG_CIS is a cell-based, multiplexed-readout assay that uses HepG2, a human liver cell line, with measurements taken at 24 hours after chemical dosing in a 24-well plate.ATG_EGR_CIS is one of 52 assay component(s) measured or calculated from the ATG_CIS assay. It is designed to make measurements of mRNA induction, a form of inducible reporter, as detected with fluorescence intensity signals by Reverse transcription polymerase chain reaction (RT-PCR) and Capillary electrophoresis technology.Data from the assay component ATG_EGR_CIS was analyzed into 1 assay endpoint. This assay endpoint, ATG_EGR_CIS, was analyzed with bidirectional fitting relative to DMSO as the negative control and baseline of activity. Using a type of inducible reporter, measures of mRNA for gain or loss-of-signal activity can be used to understand the reporter gene at the transcription factor-level as they relate to the gene EGR1. Furthermore, this assay endpoint can be referred to as a primary readout, because this assay has produced multiple assay endpoints where this one serves a reporter gene function. To generalize the intended target to other relatable targets, this assay endpoint is annotated to the dna binding intended target family, where the subfamily is zinc finger.
Human liver HepG2 cells are transiently transfected with multiple reporter transcription units (MRTUs) in 6-well plates using FuGene 6 reagent (Roche; 3 ml FuGene/1 mg DNA). The MRTU constructs are regulated by a cis-regulating element (promoter). […] A major difference between the CIS and TRANS system is that in CIS activities of endogenous TFs are measured, whereas the TRANS assay evaluates changes in activities of exogenous, chimeric NR-Gal4 proteins. […] At the end of 24 hour incubation, total RNA was isolated using TriZol reagent (Invitrogen). The isolated RNA is then reverse-transcribed using oligo(dT) primer and Mo-MLV reverse transcriptase (Invitrogen) with DNAse I (Ambion) treatment for 30 min. The one-tenth of the produced cDNA was amplified by PCR using Taq DNA polymerase (Invitrogen) and two reporter sequence-specific primers. The PCR products were fluorescently labeled by primer extension with 6-arboxyfluorescein (6-FAM) 5'-labeled reporter sequence-specific primer (2 min at 95 C, 20 s at 68 C and 10 min at 72 C) and these products were digested with 5U of HpaI (New England Biolabs) for 2h at 37 C. The fragments were purified using Qiaquick PCR columns (Qiagen), analyzed on an ABI 3130xL genetic analyzer (Applied Biosystems) with peak positions identified by using a set of X-rhodamine (ROX)-labeled MapMarker1000 molecular weight standards (BioVentures). The raw capillary electrophoresis data was processed using Attagraph software (Attagene).
Take `CCCCCCCCc1ccc(S(=O)(=O)O)cc1`: the call was inactive. As for `CN(C)C(=S)SC(=S)N(C)C`, the compound was called inactive. Take `NC(=S)NNC(N)=S`: the call was inactive. The same measure, in the same setting: then `COC(C)(C)CC(C)=O`, with “inactive”; and `CC1=CC[C@@]23C[C@@H]1C(C)(C)[C@@H]2CC[C@H]3C`, with “inactive”.

Consider `Nc1c(Cl)cc(Cl)cc1[N+](=O)[O-]`, for which the outcome was inactive. For `Oc1c(Cl)cc(Cl)c(Cl)c1Cc1c(O)c(Cl)cc(Cl)c1Cl`, the AC50 is 11.1 µM (active). For `CC1=C(Br)C(=O)C(Br)=C/C1=C(/c1ccccc1S(=O)(=O)O)c1cc(Br)c(O)c(Br)c1C`, the call was inactive. Still for that read-out and setting: then `OCC#CCO`, with “inactive”. As to `CSCCC=O`, the compound was called inactive. Turning to `O=CN1CCOCC1`, the compound was called inactive. With `COS(=O)(=O)O`, the call was inactive.

Consider `CC(C)CCOC(=O)c1ccccc1`, for which the compound was called inactive. On the same count and under the same terms, then `ClC(c1ccccc1)(c1ccccc1)c1ccccc1`, with “inactive”; and `NCC1CCCC(CN)C1` (stereo not given), with “inactive”; and `Cc1ccc2c(c1)C(=O)OC2=O`, with “inactive”.

For `CCCCOCC`, the compound was classed as inactive.

On to `CCCCCCOC(=O)CCC`, for which the compound was called inactive. Take `Brc1ccc(Br)c(Br)c1`: the compound was classed as inactive. The same measure, in the same setting: with `CC(=O)O[C@@H]1C[C@@H]2CC[C@@]1(C)C2(C)C` the entry was “inactive”. On to `CCCC(C)=O`, for which the outcome was inactive. Take `CS(=O)(=O)c1ccc(C2=C(c3ccccc3)C(=O)OC2)cc1`: the outcome was inactive.

Turning to `CC(C)CC(C)CC(O)CC(C)C` (stereo not given), the compound was called inactive. In the case of `c1ccc(CN(Cc2ccccc2)Cc2ccccc2)cc1`, the compound was classed as inactive.

As for `C=CCN(CC=C)CC=C`, the result was inactive. Turning to `COc1cc([C@@H]2c3cc4c(cc3[C@@H](O[C@@H]3O[C@@H]5CO[C@@H](C)O[C@H]5[C@H](O)[C@H]3O)[C@H]3COC(=O)[C@H]23)OCO4)cc(OC)c1O`, the call was inactive. Still for that read-out and setting: then `OC[C@H]1O[C@@H]2O[C@H]3[C@H](O)[C@@H](O)[C@@H](O[C@H]4[C@H](O)[C@@H](O)[C@@H](O[C@H]5[C@H](O)[C@@H](O)[C@@H](O[C@H]6[C@H](O)[C@@H](O)[C@@H](O[C@H]7[C@H](O)[C@@H](O)[C@@H](O[C@H]8[C@H](O)[C@@H](O)[C@@H](O[C@H]9[C@H](O)[C@@H](O)[C@@H](O[C@H]1[C@H](O)[C@H]2O)O[C@@H]9CO)O[C@@H]8CO)O[C@@H]7CO)O[C@@H]6CO)O[C@@H]5CO)O[C@@H]4CO)O[C@@H]3CO`, with “inactive”; and `CCCCCCCCCCCC(=O)OC[C@@H](O)[C@H]1OC[C@H](O)[C@H]1O`, with “inactive”.

Take `C#CC(C)(O)CC(C)C` (stereo not given): the result was inactive. For the compound `CCCCCc1ccco1`, the AC50 is 108 µM (active). `C[Si](C)(C)O[Si](C)(C)C`: the outcome was inactive. As to `C=CC(=O)OCCCC`, the outcome was inactive. On to `O=C1CCCC=CCCCCCCCCCC1`, for which the result was inactive.

Regarding `OCCCCC(O)CO` (stereo not given), the compound was classed as inactive.

With `CCC1CCCCC1`, the compound was classed as inactive. As to `CCOCCOCCOCC`, the compound was classed as inactive. Consider `C=CC(C)C#N` (stereo not given), for which the call was inactive.

For the compound `CS(=O)(=O)c1ccc(Cl)cc1`, the compound was called inactive. With `COc1ccc(COC(C)=O)cc1`, the outcome was inactive.

With `O=C(O)c1ccc(O)cc1`, the compound was classed as inactive.

The values are drawn from PubChem BioAssay (EPA / NIEHS).
